Out of some 1,900 compounds screened, about 250 (13%) were called active. About 4% were inconclusive and are not listed.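 Rule for the calls: active = fitted curve reaches 40% rescue activity at or below the top valid dose, in every test run; inconclusive = test runs disagree, some active and some inactive; inactive = every run misses the threshold or moves the wrong way.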 Not all results are given here. Measured potencies and affinities stand elsewhere.

The test can be described thus: suppressors of statin myotoxicity in myotubes, dose response, cell-based, C2C12 myotubes, ATP luminescence, cherry pick (AID 624405).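 Note: myotubes are challenged with simvastatin at 10 µM to lower ATP.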 The note with it: C2C12 myotubes + simvastatin, 48 h, scaled: DMSO wells 0, geranylgeraniol wells 100; series mostly up to 19.5 µM.
`COc1ccc(S(=O)(=O)Nc2ccc3c(c2)C(=O)N([C@@H](C)CO)C[C@@H](C)[C@H](CN(C)S(=O)(=O)c2ccc(F)cc2)OCCCC[C@@H](C)O3)cc1`: the outcome was inactive.
For `COc1ccc(C(=O)c2nc3c(n2O)CCCC3)cc1OC`, the outcome was inactive.
Next, `Cc1ccc2nc(-c3cccc(NC(=O)c4ccc5c(c4)OCCO5)c3)oc2c1`: “inactive”.
Next, `COc1ccc(-c2noc(CCCC(=O)NCCc3ccccc3)n2)cc1OC`: “inactive”.
Next, `Cc1ccc(-c2csc(-c3c[nH]c4ccccc34)n2)cc1`: “inactive”; `CC(C)NC(=O)N(C)C[C@@H]1Oc2ccc(NC(=O)Nc3cccc4ccccc34)cc2CC(=O)N([C@@H](C)CO)C[C@@H]1C`: “inactive”; `O=C(NCC(=O)N(Cc1ccccc1)C(C(=O)NC1CCCCC1)c1ccco1)c1ccco1` (stereo not drawn): “inactive”.
Turning to `COc1ccc(CNC(=O)C2CCCN(S(=O)(=O)c3ccc4c(c3)CCCN4C(C)=O)C2)cc1` (stereo not drawn), the outcome was inactive.
Next, `COc1ccc(CNS(=O)(=O)c2ccc3c(c2)CCN3C(=O)C2CCC2)cc1`: “inactive”; `C[C@@H]1CCCCO[C@@H](CN(C)S(=O)(=O)c2ccc(Cl)cc2)[C@H](C)CN([C@@H](C)CO)C(=O)c2cc(NS(C)(=O)=O)ccc2O1`: “inactive”; `CC(C)COc1nc2ccccc2c(=O)n1OCC(=O)O`: “inactive”.
As for `CC(C)C#Cc1ccc2c(c1)O[C@@H](CN(C)C(=O)C1CCC1)[C@@H](C)CN([C@@H](C)CO)S2(=O)=O`, the entry is “inactive”.
As for `NNC(=O)c1nn(-c2ccc(Cl)cc2)cc1O`, the entry is “inactive”; as for `COc1ccc(-n2cnc3cc(NCc4cccs4)ccc32)cc1`, “inactive”.
Regarding `C[C@H](CO)N1C[C@H](C)[C@@H](CN(C)Cc2ccc(Cl)c(Cl)c2)Oc2ccc(NC(=O)CCC(F)(F)F)cc2CC1=O`, the result was inactive.
In the case of `Cc1ccc(S(=O)(=O)n2nc(-c3ccco3)nc2SCc2ccccc2)cc1`, the outcome was inactive.
Regarding `O=S(=O)(NCC1CCN(S(=O)(=O)c2ccccc2)CC1)c1ccccc1`, the outcome was inactive.
Next, `CCOC(=O)[C@H]1[C@H]2COc3ccc(Cl)cc3[C@@H]2N2C(=O)c3ccccc3NC(=O)[C@@]12C`: “inactive”.
Next, `Cc1nc2ccc(S(=O)(=O)NCC(=O)N3CCCC(C)C3)cc2s1` (stereo not drawn): “inactive”; `O=C(CNS(=O)(=O)c1ccc(Br)s1)N1CCN(c2ncccn2)CC1`: “inactive”; `C[C@H]1CN([C@@H](C)CO)C(=O)Cc2cc(NC(=O)CCC(F)(F)F)ccc2O[C@@H]1CN(C)Cc1ccc(Oc2ccccc2)cc1`: “inactive”.
As for `COc1ccc(CCNC(=O)c2ccc(N3CCCC3=O)cc2)cc1`, the entry is “inactive”; as for `COc1ccc(CNC(=O)CCOc2ccc(C(C)(C)C)cc2)cc1`, “inactive”.
For `Cc1ccc(Cl)cc1NC(=O)COC(=O)CC1CC2CCC1C2` (stereo not drawn), the result was inactive.
Next, `COc1cccc(S(=O)(=O)N(C)C[C@H]2OCc3ccccc3-c3c(n(C)c4ccccc34)C(=O)N([C@H](C)CO)C[C@H]2C)c1`: “inactive”; `COc1ccc(CN(C)C[C@@H]2Oc3ccc(NS(=O)(=O)c4ccccc4)cc3CC(=O)N([C@H](C)CO)C[C@H]2C)cc1`: “inactive”.
Next, `CCOC(=O)N1CCN(c2ccccc2O)CC1`: “inactive”; `CCOC(=O)N1CCN(C2CC(=O)N(c3ccc(Oc4ccccc4)cc3)C2=O)CC1` (stereo not drawn): “inactive”.
As for `C[C@@H]1CN([C@H](C)CO)C(=O)c2cc(NS(C)(=O)=O)ccc2O[C@@H](C)CCCCO[C@@H]1CN(C)Cc1ccc(Cl)c(Cl)c1`, the entry is “inactive”.
`COc1ccc(C(=O)N2C[C@H]3[C@@H](c4ccccc42)[C@@H](CO)N3Cc2ccccc2)cc1`: the result was inactive.
Next, `CCN(CC)c1nc(C#N)cc(-c2ccc(OC)cc2)n1`: “inactive”; `C[C@H](CO)N1C[C@H](C)[C@@H](CN(C)C(=O)Nc2ccccc2)Oc2ncc(C#CC3CCCC3)cc2C1=O`: “inactive”; `C[C@H](CO)N1C[C@H](C)[C@@H](CN(C)C(=O)Nc2cccc3ccccc23)OCCCC[C@H](C)Oc2ccc(NC(=O)Nc3ccc4c(c3)OCO4)cc2C1=O`: “inactive”.
As for `Cc1ccc(S(=O)(=O)Nc2ccc3c(c2)C(=O)N([C@H](C)CO)C[C@@H](C)[C@H](CN(C)Cc2ccc(Cl)c(Cl)c2)O3)cc1`, the entry is “inactive”; as for `CCOC(=O)C1=C(C)Nc2ccccc2N=C1NC(=O)c1cccc(S(=O)(=O)N(C)C)c1`, “inactive”.
Turning to `COc1ccc(C(=O)N2C[C@@H]3[C@H](c4ccccc42)[C@H](CO)N3Cc2ccccc2)cc1`, the result was inactive.
As for `COC(=O)C1(C(=O)OC)NOC2C(=O)N(c3ccc(Cl)cc3Cl)C(=O)C21` (stereo not drawn), the entry is “inactive”; as for `C[C@@H](NC(=O)C[C@@H]1CC[C@@H]2[C@H](COC[C@H](O)CN2Cc2ccc(C(F)(F)F)cc2)O1)c1ccccc1`, “inactive”; as for `COc1ccc(S(=O)(=O)Nc2ccc3c(c2)C(=O)N([C@H](C)CO)C[C@H](C)[C@H](CN(C)S(=O)(=O)c2ccc(F)cc2)OCCCC[C@H](C)O3)cc1`, “inactive”.
Regarding `CCC(C)(CCNC(=O)Cc1ccccc1)c1ccccc1OC` (stereo not drawn), the outcome was inactive.
Turning to `C[C@H](CO)N1C[C@H](C)[C@@H](CN(C)Cc2ccc(-c3ccccc3)cc2)Oc2ccc(NC(=O)Cc3ccccc3)cc2CC1=O`, the result was inactive.
As for `C[C@H]1CN([C@@H](C)CO)C(=O)Cc2cc(NC(=O)CCCCCC(=O)Nc3ccccc3N)ccc2O[C@@H]1CN(C)Cc1ccc(-c2ccccc2)cc1`, the entry is “inactive”; as for `C[C@H](CO)N1C[C@H](C)[C@@H](CN(C)Cc2ccc(-c3ccccc3)cc2)Oc2ccc(NC(=O)CCCCCC(=O)Nc3ccccc3N)cc2CC1=O`, “inactive”; as for `Cc1noc(C)c1S(=O)(=O)Nc1ccc2c(c1)C(=O)N([C@@H](C)CO)C[C@@H](C)[C@@H](CN(C)S(=O)(=O)c1ccc(Cl)cc1)OCCCC[C@H](C)O2`, “inactive”.
As for `c1ccc2c(c1)CNC1(CCCCC1)C2`, the entry is “inactive”; as for `COc1ccc(S(=O)(=O)Nc2ccc3c(c2)C(=O)N([C@@H](C)CO)C[C@@H](C)[C@@H](CN(C)C(=O)Nc2cccc4ccccc24)OCCCC[C@H](C)O3)cc1`, “inactive”; as for `C[C@@H]1CN([C@H](C)CO)C(=O)Cc2cc(NC(=O)Nc3cccc4ccccc34)ccc2O[C@H]1CN(C)CC1CCCCC1`, “inactive”.
Next, `COc1ccc(S(=O)(=O)Nc2cccc3c2O[C@@H](CN(C)Cc2ccc(Oc4ccccc4)cc2)[C@@H](C)CN([C@@H](C)CO)C3=O)cc1`: “inactive”.

The values are drawn from PubChem BioAssay AID624405 (Broad Institute, 2012).
